The campaign covered roughly 53,000 compounds. About 900 (1.7%) showed an effect of 50% or more. This excerpt belongs to a sample that is enriched for strong results.

The test system of this assay is Mycobacterium tuberculosis. As to the kind of experiment: Cornell - Phenotypic assay to identify agents that inhibit growth of Mycobacterium tuberculosis. In kind it is functional. Further details: scale not given: direction of the effect not stated beside the values. To be noted: 10 mM as filed; unlikely as a test dose.
With `Cc1cc(NCCNS(=O)(=O)c2cn(C)nc2C)c2ccccc2n1`, the “Percent Effect” value is reported as 11.79%.
In the case of `Cc1nn(C)c(N(C)C)c1CNC(C)COc1cccc(F)c1` (configuration not stated), the “Percent Effect” value was 24.93%.
With `CN(C)c1cc(C2CCCN(S(=O)(=O)C3CCCC3)C2)ccn1` (configuration not stated) the figure was 15.85%; with `Fc1ccc(F)c(CN2CCC(c3cnccn3)CC2)c1`, -8.862%; with `CCn1cnnc1CNC(=O)N1CCC(O)CC1`, -20.2%.
`Cc1ccc(CN2CC[C@H]3C[C@@H](c4nc(C5CC5)cs4)O[C@@H]3C2)o1`: the “Percent Effect” value is recorded as 40.45%.
With `CC(C)c1cc(NC(=O)CN2CCC(N3CCNC3=O)CC2)on1` the figure was 6.075%; with `O=C(CCn1c(C(F)F)cc2cccnc21)NC1CCCC1`, -12.05%.
Consider `COCCC(=O)N1Cc2nc3c(C)c(-c4cccs4)nn3c(O)c2C1`, for which the “Percent Effect” value was found to be 39.74%.
Take `O=C1[C@H]2CCCC[C@H]2C(=O)N1c1cnn(Cc2cccc(F)c2)c1`: the “Percent Effect” value is given as 24.19%.
As for `COCCN(C)C[C@H]1C[C@H](CO)CN(C(=O)c2ccn(C)c(=O)c2)C1`, the figure is 18.02%; as for `COCCC(=O)N1CCC(c2cncc(Oc3cccnc3)n2)CC1`, -4.018%.
With `CO[C@@H]1CCN(Cc2nccs2)C[C@@H]1Cc1cccc(C)c1.O=C(O)C(F)(F)F` the figure was 58.64%; with `CCCc1nc(C)c(C(=O)NCCN2CCN(CC)CC2)s1`, 13.14%; with `CCOCCCn1c(NC(=O)c2scnc2C)nc2ccccc21`, 74.98%.
With `COc1ccc(CN2C[C@@H]3CC[C@H](C2)N(S(C)(=O)=O)C3)cc1` the figure was -9.044%; with `Nc1cc(N2CCCC(COc3ccc(F)cc3)C2)nc(N)n1` (configuration not stated), -4.088%.
Consider `Cc1nc(C)c(C(C)NCc2c(C(C)C)nn(C)c2N(C)C)s1` (configuration not stated), for which the “Percent Effect” value is listed as 21.22%.
With `COCCN1C[C@H]2CCN(C(=O)c3cc(C)on3)CC[C@H]2S1(=O)=O`, the “Percent Effect” value is -32.34%.
As for `Cc1ccc(CN2CCC3(CC2)NC(=O)CC3c2ccccc2)s1.O=C(O)C(F)(F)F` (configuration not stated), the figure is 1.118%; as for `Cc1cn2c(n1)CCC(NC(=O)CCOc1ccccc1F)C2` (configuration not stated), -34.23%.
With `Clc1ccc(OCCc2cc(C3CCN(c4ncccn4)C3)n[nH]2)cc1` (configuration not stated) the figure was 81.19%; with `Cc1cc(C(=O)N2C[C@@H]3OCCN(CCN4CCCC4)[C@@H]3C2)c(C)o1.O=C(O)C(F)(F)F`, -34.44%; with `CN(C)CC(=O)N1CCCC1c1ccccn1` (configuration not stated), -4.262%.
With `Cn1cnc(CN2Cc3nccn3CC2c2ccccc2)c1` (configuration not stated) the figure was 25.78%; with `CC(C)n1nccc1C(=O)N1CCC(c2nnsc2S(C)(=O)=O)CC1`, 12.35%; with `Cc1cnn(C2CN(Cc3nnc(-c4ccccc4Cl)o3)C2)c1`, -48.85%.
In the case of `Cc1cnn(CC2CN(CCc3ccccn3)CCO2)c1` (configuration not stated), the “Percent Effect” value is listed as -8.826%.
With `Cc1cccc(CS(=O)(=O)c2nnc([C@@H](N)Cc3ccccc3)o2)c1.Cl` the figure was -11.8%.
Take `CC(C)(C)c1ncc(C(=O)NCCNC(=O)c2cccs2)s1`: the “Percent Effect” value turned out to be -14.14%.
With `Cc1cc(C2CCCCN2C(=O)c2cccn2C)nc2nccn12` (configuration not stated) the figure was 14.54%; with `Cc1cc(CNc2ccc3nc(C)sc3c2)no1`, 23.73%.
As for `O=C(c1cnc(-c2cccs2)s1)N1CCCC(n2ccnc2)C1` (configuration not stated), the figure is 6.926%; as for `COCCN1CCC(NCc2c(C(C)C)nn(C)c2N(C)C)CC1`, 39.85%.
As to `COc1ccc(CNC(C)c2cccc(Cl)c2)c(OC)c1OC` (configuration not stated), the “Percent Effect” value was -6.089%.
With `NC(=O)C1CCCN(c2ccc(CNC(=O)c3cnsn3)cc2)C1` (configuration not stated) the figure was -38.73%; with `COc1cc2nc(NCc3ccc(C)nc3)nc(N)c2cc1OC`, 50.73%.
For the compound `CCCSc1nc(O)c(CC)c(=O)n1-c1ccccc1`, the “Percent Effect” value stood at 98.89%.
In the case of `c1cc2n(n1)CC(CNCc1ccc(OC3CCCCC3)nc1)CN2` (configuration not stated), the “Percent Effect” value was determined as 102.7%.
With `CN(C)S(=O)(=O)N1CCCCCC1c1cc(-c2ccc(F)cc2)no1` (configuration not stated) the figure was 73.32%; with `O=C(CNc1cc(-n2cnnn2)ccc1F)Nc1ccccc1Cl`, 96.42%.
With `CN1CCCC(c2cncc(-c3cccc(C(F)(F)F)c3)n2)C1` (configuration not stated) the figure was 51.88%; with `O=S(=O)(Nc1ccc(N2CCOCC2)cn1)c1cccc(F)c1`, 37.01%; with `Cc1ccc(CN2CCc3nnc(CN4CCCC4=O)n3CC2)s1.O=C(O)C(F)(F)F`, 32.68%.
Regarding `Br.O=C(CN(C1=NCCCC1)c1ccccc1)c1ccc2c(c1)OCCO2`, the “Percent Effect” value is 22.49%.
As for `CC(=O)c1c(C)nn(CC(=O)Nc2ccc(F)cc2)c1C`, the figure is -30.72%.
With `CNc1nc2c(s1)C(c1c(Cl)cccc1Cl)CC(=O)N2` (configuration not stated), the “Percent Effect” value is reported as 107.9%.
With `CN(C)c1cc2c(nn1)CCN(C(=O)C1CCc3ccccc31)C2` (configuration not stated), the “Percent Effect” value was -36.17%.
As for `CCOc1cc([C@@H]2N[C@H](c3nccs3)Cc3ccsc32)ccc1OC`, the figure is 39.28%; as for `O=S1(=O)C[C@@H]2[C@H](C1)N(Cc1cc(Cl)cc(Cl)c1)CCN2CCO`, -11.47%; as for `Cc1nc(CN(C)C2CCCN(c3ccccc3)C2)no1` (configuration not stated), -1.27%.
Take `COc1ccc(-c2cc(C(=O)NCCC(C)C)n(C)n2)cc1`: the “Percent Effect” value is on record as 20.81%.
With `Oc1cc(C2CCCN(Cc3cccs3)C2)nc(-c2ccccn2)n1` (configuration not stated) the figure was 76.98%; with `O=C(CNc1cc2c(cc1Cl)OCCCO2)NCc1ccc(F)cc1`, -2.409%.
On to `Cc1nnc(N2CC[C@@H](OCC3CC3)[C@@H](Cc3ccccc3)C2)s1.O=C(O)C(F)(F)F`, for which the “Percent Effect” value is recorded as 81.09%.
With `CN(C)c1ccc(C(=O)NCCCc2ccccn2)cn1` the figure was -1.76%.
In the case of `O=C(NC[C@@H]1CCCO1)c1cccnc1N1CCCC1c1ccccc1` (some centres not stated), the “Percent Effect” value is listed as 4.902%.
As for `CN1CCN(C)C(CNC(=O)N(C)Cc2ccc(Cl)c(F)c2)C1` (configuration not stated), the figure is 12.24%; as for `CN(Cc1nnc(-c2cccs2)o1)C(C(N)=O)c1cccc(F)c1` (configuration not stated), 15.31%.
In the case of `O=C(c1ccno1)N1CCn2cc(CN3CCCCC3)nc2C1`, the “Percent Effect” value came to 6.548%.
As for `CCc1ccc(C(=O)N2CCC(Nc3ccc(C)nn3)CC2)o1`, the figure is 29.19%.
With `O=C(C[S+]([O-])Cc1csc(C2CCCC2)n1)Nc1ccccc1` (configuration not stated) the figure was 105.1%.
